Test [1] concerns Vero E6 infected with SARS-CoV-2. As to the kind of experiment: morphology score (similarity to uninfected cells); higher = more like uninfected cells. The following applies: 24 h.
Test [2] shares this test system. Description: SARS-CoV-2 infection rate relative to infected DMSO; higher = more infection, active = 60 or less. The conditions noted are these: 24 h.

`N#Cc1ccc(C2CCCc3cncn32)cc1` (stereo not given) [fadrozole] (10 µM) gave a morphology score in test [1] of 0.114. Besides, the SARS-CoV-2 infection rate in test [2] is 102% (inactive).

For the molecule `On1ncc(C2CCNCC2)c1-c1cccc(-c2ccccc2)c1` (10 µM), in test [1], the morphology score is 0.0231. In addition, the SARS-CoV-2 infection rate in test [2] was 108% (inactive).

Turning to `CCn1c(=O)c2c(nc(/C=C/c3ccc(OC)c(OC)c3)n2C)n(CC)c1=O` [istradefylline] (10 µM), the morphology score in test [1] amounted to 0.157. Further, the SARS-CoV-2 infection rate in test [2] was 108% (inactive).

In turn, `Cc1[nH]c(=O)c(C#N)cc1-c1ccc2nccn2c1` [olprinone] (10 µM) yielded a morphology score in test [1] of 0.0999. Besides, the SARS-CoV-2 infection rate in test [2] was 104% (inactive).

In the case of `O[C@@H](COc1cccc2ncccc12)CN1CCN([C@@H]2c3ccccc3[C@@H]3[C@H](c4ccccc42)C3(F)F)CC1` [zosuquidar] (0.833333 µM), the morphology score in test [1] came out at 0.0321. In addition, in test [2], the SARS-CoV-2 infection rate was 108% (inactive).

For the molecule `c1ccc2[nH]c(-c3cscn3)nc2c1` [tiabendazole] (10 µM), the morphology score in test [1] is 0.157. The SARS-CoV-2 infection rate in test [2] is 111% (inactive).

Molecule `CCCCC(=O)N(Cc1ccc(-c2ccccc2-c2nnn[nH]2)cc1)[C@H](C(=O)O)C(C)C` [valsartan] (10 µM) had a morphology score in test [1] of 0.00713. For the same molecule, in test [2], the SARS-CoV-2 infection rate was 98.5% (inactive).

Molecule `CCOC(=O)[C@H](Cc1ccc([N+](=O)[O-])cc1)NC(=O)c1ccccc1` (10 µM) had a morphology score in test [1] of 0.37. Besides, the SARS-CoV-2 infection rate in test [2] is 84.5% (inactive).

As for `Cc1cc(Nc2ncnc3ccc(-c4ccc(CNCCS(C)(=O)=O)o4)cc23)ccc1Oc1ccn2ncnc2c1` [HER2-Inhibitor-1] (10 µM), in test [1], the morphology score amounted to 0.174. Moreover, in test [2], the SARS-CoV-2 infection rate is 95% (inactive).

Take `O=C(O)C1=CCCN(CCON=C(c2ccccc2)c2ccccc2)C1` (10 µM): in test [1], the morphology score was 0.0245. Further, the SARS-CoV-2 infection rate in test [2] is 95% (inactive).

With `COc1ccc(-n2c(SCCCN3C(=O)c4cccc5cccc(c45)C3=O)nnc2-c2ccncc2)cc1` (0.833333 µM), in test [1], the morphology score came out at 0.102. Further, the SARS-CoV-2 infection rate in test [2] was 108% (inactive).

Molecule `CC(C)(N)C(=O)N[C@H](COCc1ccccc1)C(=O)N1CCC2(CC1)CN(S(C)(=O)=O)c1ccccc12` [ibutamoren] (10 µM) yielded a morphology score in test [1] of -0.0834. Also, the SARS-CoV-2 infection rate in test [2] was 108% (inactive).

As to `CC(C)(C)NCC(O)COc1cccc2[nH]c(C#N)cc12` (stereo not given) [cyanopindolol] (10 µM), the morphology score in test [1] was -0.0665. For the same molecule, the SARS-CoV-2 infection rate in test [2] is 107% (inactive).

With `C=C[C@@]1(C)CC(=O)[C@]2(O)[C@@]3(C)[C@@H](O)CCC(C)(C)[C@@H]3[C@H](OC(=O)CCN(C)C)[C@H](OC(C)=O)[C@@]2(C)O1` [colforsin-daproate] (0.833333 µM), the morphology score in test [1] came out at 0.5. Moreover, the SARS-CoV-2 infection rate in test [2] was 88.5% (inactive).

`CCOC(=O)c1ccc(OC(=O)CCCCCNC(=N)N)cc1` [gabexate] (10 µM) showed a morphology score in test [1] of 0.0775. Further, the SARS-CoV-2 infection rate in test [2] was 102% (inactive).

In test [1], `N[C@@H](C(=O)N[C@@H]1C(=O)N2C(C(=O)O)=C(Cl)CC[C@H]12)c1ccccc1` [loracarbef] (10 µM) gave a morphology score of 0.167. The SARS-CoV-2 infection rate in test [2] was 101% (inactive).

Regarding `Cc1cc2sc(NC(=O)Cc3ccccc3)nc2cc1Cl` (10 µM), the morphology score in test [1] was 0.407. For the same molecule, the SARS-CoV-2 infection rate in test [2] is 76.5% (inactive).

`CC(=O)N(CC(C)C(=O)O)c1c(I)cc(I)c(N)c1I` (stereo not given) [iocetamic-acid] (10 µM) registered a morphology score in test [1] of 0.0591. Besides, the SARS-CoV-2 infection rate in test [2] was 97% (inactive).

In test [1], `C=CC(=O)Nc1ccc2ncnc(Nc3ccc(OCc4cccc(F)c4)c(Cl)c3)c2c1` (10 µM) showed a morphology score of -0.0546. In addition, the SARS-CoV-2 infection rate in test [2] was 102% (inactive).

In test [1], `N=C(N)c1ccc(/N=N/Nc2ccc(C(=N)N)cc2)cc1` [diminazene-aceturate] (10 µM) gave a morphology score of 0.318. Also, the SARS-CoV-2 infection rate in test [2] was 86% (inactive).

Consider `COc1cc(Nc2c(C#N)cnc3cc(OCCCN4CCN(C)CC4)c(OC)cc23)c(Cl)cc1Cl` [bosutinib] (10 µM), for which the morphology score in test [1] is 0.00987. In addition, the SARS-CoV-2 infection rate in test [2] is 96.5% (inactive).

Consider `O=C(NS(=O)(=O)c1ccc(Br)s1)c1ccc(Cl)cc1Cl` [tasisulam] (10 µM), for which the morphology score in test [1] is 0.161. Besides, the SARS-CoV-2 infection rate in test [2] is 109% (inactive).

As for `Oc1ccc(-c2c(-c3ccccc3)nn3c(C(F)(F)F)cc(C(F)(F)F)nc23)cc1` (10 µM), in test [1], the morphology score came out at 0.0465. Further, the SARS-CoV-2 infection rate in test [2] is 104% (inactive).

Take `COc1ccccc1OCCNCC(O)COc1cccc2[nH]c3ccccc3c12` (stereo not given) [carvedilol] (10 µM): in test [1], the morphology score was determined as 0.134. Also, in test [2], the SARS-CoV-2 infection rate was 97.5% (inactive).

In turn, `CN1CCN(S(=O)(=O)c2ccc(-c3cnc(N)c(C(=O)Nc4cccnc4)n3)cc2)CC1` (0.833333 µM) gave a morphology score in test [1] of 0.224. Further, the SARS-CoV-2 infection rate in test [2] is 99% (inactive).

Molecule `CC(OC(=O)OC1CCCCC1)OC(=O)C1=C(CSc2nnnn2CCN(C)C)CS[C@@H]2[C@H](NC(=O)Cc3csc(N)n3)C(=O)N12` (stereo not given in full) [cefotiam-cilexetil] (10 µM) had a morphology score in test [1] of -0.0288. Also, the SARS-CoV-2 infection rate in test [2] was 109% (inactive).

For the molecule `N[C@@H](Cc1cc(I)c(Oc2ccc(O)c(I)c2)c(I)c1)C(=O)O` [liothyronine] (10 µM), in test [1], the morphology score is 0.106. In test [2], the SARS-CoV-2 infection rate is 108% (inactive).

The molecule `O=C(CCBr)N1CCN(C(=O)CCBr)CC1` [pipobroman] (10 µM) yielded a morphology score in test [1] of 0.23. The SARS-CoV-2 infection rate in test [2] was 98.5% (inactive).

In test [1], `Nn1cnc2cc3ccccc3cc2c1=O` [centazolone] (10 µM) showed a morphology score of -0.195. Also, in test [2], the SARS-CoV-2 infection rate is 116% (inactive).

In turn, `CCCCNc1ncc(-c2ccc(CN3CCOCC3)cn2)c(N[C@H]2CC[C@H](O)CC2)n1` (10 µM) displayed a morphology score in test [1] of 0.102. Besides, in test [2], the SARS-CoV-2 infection rate is 113% (inactive).

(Values after the supplement of paper PMC13380429.)
